Vc quorum ag = inducers of Vibrio cholerae quorum light production without autoinducers, primary screen, BH1578 luxS cqsA deficient, single point; V. cholerae BH1578 lux reporter, luminescence, 6 h; activation, % at 18.7 µM; 350,000 tested, 0.16% active; in the data active means activation mostly above about 9.7%, no sharp cut-off; inconclusive means no clear call, values can overlap the other calls; inactive means mostly below about 3.7%
Mtb betalactam = beta-lactam sensitization of Mtb H37Rv, H37Rv; M. tuberculosis H37Rv growth with meropenem, percent inhibition; inhibition, % at 25 µM; 330,000 tested, 0.27% active; AID 434955, 2010; call rule not given here;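 further: growth measured after seven days incubation then overnight dye step; 0% = bacteria only wells and 100% = bacteria with antibiotic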
ugtP null kill = growth inhibition of ugtP-null S. aureus, primary screen, RN4220 ugtP deletion, OD600; 16 h; growth inhibition, % (test concentration not listed); 330,000 tested, 0.54% active; AID 1259309, 2017; in the data active means growth inhibition above about 68%;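 further: plate controls were untreated wells for no effect and antibiotic for full effect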
PfHsp40 yeast = rescue of yeast from PfHsp40 toxicity, primary screen, S. cerevisiae, ATP luminescence; S. cerevisiae expressing PfHsp40, growth rescue; growth rescue, % at 12.5 µM; 340,000 tested, 0.68% active; AID 504582, 2011; in the data active means growth rescue above about 28%, passing the limit was not always enough; inconclusive means no clear call, values can overlap the other calls;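 further: yeast W303a lacking pdr1 and pdr3 grown in galactose medium; growth measured after three days at 30 °C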
RN4220 kill = growth inhibition of S. aureus RN4220, primary screen, OD600; 16 h; inhibition, % (concentration not given with the values); 330,000 tested, 0.33% active; in the data active means inhibition above about 85%;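 further: plate controls were untreated cells for no effect and reference antibiotic for full effect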
Active calls of the source: *; i = inactive; ? = inconclusive; / = not tested or not shown. This is a sample that favours compounds with a hit; in the whole collection about 1.2% have one here.

SMILES	Vc quorum ag	Mtb betalactam	ugtP null kill	PfHsp40 yeast	RN4220 kill
C#CCOCCOCCOCCNc1nc(N2CCN(C(=O)CCCCCCCCCCNC(=O)[C@H](CO)n3cc(CCCSC)nn3)CC2)nc(N2CCN(C(=O)CCCCCCCCCCNC(=O)[C@H](CCCN=C(N)N)n3cc(C[C@@H](C)CC)nn3)CC2)n1	i	99.7	/	30.0*	/
Cc1ccc(S(=O)(=O)N(CC(=O)NCc2cccs2)c2ccccc2)cc1	i	/	-8.3	42.3*	-5.4
CCC(C)C(=O)Nc1ccc(S(=O)(=O)Nc2nccs2)cc1 (stereo unspecified)	-0.4	1.4	16.2	0.1	5.8
COc1ccccc1Sc1nc(-c2ccccn2)ncc1OC	-0.1	76.0	-1.2	1.1	10.4
O=C(C[n+]1cc(-c2ccc(Cl)cc2)n2c1CCCCC2)c1ccccc1	0.7	3.7	-10.4	1.4	0.9
NC(N)=NS(=O)(=O)c1ccc(NC(=S)NC(=O)/C=C/c2cccs2)cc1	0.4	3.1	84.6*	-0.7	3.4
Cc1ccc(N=Nc2c(C)[nH]n(C(N)=S)c2=O)cc1C	-0.2	96.0	0.0	-0.8	0.6
CCC(C(=O)C(C)C(O)C(C)CCc1ccc(C)c(O)c1C(=O)O)C1O[C@](CC)(C2CC[C@](O)(CC)C(C)O2)CC1C (stereo partly specified)	/	/	90.5*	/	98.6*
O=C(/C=C/c1cccc([N+](=O)[O-])c1)NC1CC2CCC1C2 (stereo unspecified)	-0.6	99.7	9.9	50.7*	5.6
O=C(C=Cc1cccc([N+](=O)[O-])c1)c1ccc([N+](=O)[O-])o1	/	/	99.8*	/	100.4*
Cc1cc(/C=C2\Sc3ccccc3N2C)cc(C)[n+]1CC1CCCO1 (stereo unspecified)	-0.2	/	100.6*	2.9	100.2*
O=c1c2ccccc2nc(SCc2cccc(F)c2)n1-c1cccc(S(=O)(=O)N2CCCC2)c1	i	-2.9	93.7*	-0.9	96.6*
CCC/C(C)=N/NC(=O)c1ccccc1O	i	22.7	/	-0.9	/
Cc1noc(NS(=O)(=O)c2ccc(NC=CC(=O)c3ccccc3)cc2)c1C	/	/	2.3	/	10.5
Cc1ccc(Oc2ccc(Cl)cc2N)cc1	-0.5	-2.4	8.7	0.1	-1.7
CCCOc1ccc(C(=O)NNC(=S)NC(=O)CC)cc1	-0.4	99.6	40.7	115.3*	67.7
Cc1nc(Nc2ccncc2)c2oc3ccccc3c2n1	-0.6	25.5	-1.5	0.4	-2.9
CON/C=C(\C=Nc1ccccc1)c1ncc(C(F)(F)F)cc1Cl	-0.8	-1.4	95.9*	-0.6	-1.1
CCC1OC(=O)C(C)C(OC2C[C@@](C)(OC)C(O)C(C)O2)C(C)C(OC2OC(C)CC(N(C)C)C2O)[C@](C)(OC)CC(C)C(=O)C(C)C(O)[C@]1(C)O (stereo partly specified)	/	/	100.0*	/	100.6*
COc1ccc(/C=N/NC(=O)c2nc(-c3ccccc3)n(-c3ccccc3)n2)c(O)c1	-0.3	-5.7	/	71.5*	/
CN(C)c1ccc(C=c2c3ccccc3n3c2cc(-c2ccccc2)[n+]3C)cc1	-0.8	/	/	7.1	/
O=C(COC(=O)c1oc2ccccc2c1CSc1ccc(Cl)cc1)NC1CCCC1	-0.1	7.8	19.8	3.9	3.2
COc1ccc(-c2csc(Nc3ccccc3)n2)cc1	i	60.5	14.1	56.7*	-10.2
O=c1c([N+](=O)[O-])c(NCCN2CCCCCC2)c2ccccc2n1-c1ccccc1	-0.1	-4.0	-0.8	0.0	0.7
COc1ccccc1C(=O)NCCSCc1c(F)cccc1Cl	-0.5	-0.9	-0.6	2.8	6.3
SMILES	Vc quorum ag	Mtb betalactam	ugtP null kill	PfHsp40 yeast	RN4220 kill
O=C(COc1c(F)c(F)c(C(F)(F)F)c(F)c1F)Nc1ccc(N2CCOCC2)c(Cl)c1	i	-2.1	-31.8	29.7*	-6.9
CCOc1ccc(S(=O)(=O)NC(=O)c2ccccc2)cc1	i	-7.2	2.5	-1.3	4.2
CC(C)C(CO)Nc1nc(NCc2ccc(S(N)(=O)=O)cc2)c2ncn(C(C)C)c2n1 (stereo unspecified)	/	/	-9.7	/	3.1
Cc1ccnc(SCc2cc(=O)c(OC(=O)c3ccc(S(=O)(=O)N(C)C)cc3)co2)n1	-3.6	-4.7	-1.2	88.2*	4.6
Cc1ccc(C(=O)Nc2ccc(Br)c(C(F)(F)F)c2)cc1	4.3	41.5	90.7*	-0.4	60.9
CC(c1ccccc1)N1C(=O)c2ccc(C(=O)Nc3ccc(Br)cc3C(=O)O)cc2C1=O (stereo unspecified)	i	-3.9	92.0*	1.3	100.5*
C(=Nn1c2ccccc2c2ccccc21)c1ccco1	/	/	77.2	/	-12.1
O=C(COC(=O)c1ccc([N+](=O)[O-])o1)Nc1ccc(N2CCOCC2)cc1	i	86.9	11.8	94.8*	7.6
CC(C)C[C@@]12C(=O)N(c3cccc(F)c3)C(=O)N1C(c1ccc(Cl)cc1)C1C(=O)N(C3CCCCC3)C(=O)C12 (stereo partly specified)	/	/	-2.6	/	-4.2
O=C(CSc1cccc[n+]1[O-])Nc1ccccc1C(F)(F)F	-3.8	-1.7	8.5	-1.2	3.7
CSc1ccc(C=Nn2c(C)cc(C)cc2=O)cc1	/	/	2.6	/	5.2

Source: PubChem BioAssay (several laboratories)
